High-throughput results (PubChem)
DT40 TDP1 CPT: growth inhibition of DT40 Tdp1-/-;hTDP1 cells with camptothecin (screen for TDP1 inhibitors) | Potency, µM (doses to about 46.2 µM), most hits filed as inhibitors | chicken DT40 Tdp1-/-;hTDP1 cells + 20 nM CPT, ATP luminescence, 48 h | AID 686979 | actives 12% (n = 420,000); note: nearly all actives have a fitted effect of over 55% in size
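Chicken DT40 Tdp1-/- cells stably complemented with human TDP1 were seeded at 400 cells/well in medium containing 20 nM camptothecin, exposed to pin-transferred compounds, and grown at 37 °C for at least 48 hr. Viability was read as ATP luminescence.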
TDP1 cell noCPT: qHTS for Inhibitors of human tyrosyl-DNA phosphodiesterase 1 (TDP1): qHTS in cells in absence of CPT; actives 15% (n = 420,000); DT40 Tdp1-/- hTDP1 cells, no CPT, ATP luminescence, 48 h; AID 686978, 2013; Potency, µM (top dose mostly 46.2 µM), actives largely listed as inhibitors; note: nearly all actives have a fitted effect of over 55% in size
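Camptothecin absent (DMSO only). Human TDP1-complemented DT40 knockout cells, 400 cells/well, 37 °C for minimum 48 hr; ATP measured via CellTiter-Glo, 30 min dark incubation, luminescence.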
HT1080NT lethal: kills 2HG-producing HT-1080-NT fibrosarcoma cells; HT-1080-NT fibrosarcoma viability, CellTiter-Glo ATP luminescence, 48 h; Potency, µM (series often up to 46.1 µM), actives largely listed as cytotoxic; actives 1.6% (n = 360,000);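 note: NT is the 2HG producing partner of a matched IDH1 knockdown line; nearly all actives have a fitted effect of over 55% in size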
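Viability of the 2HG-overproducing fibrosarcoma line after 48 hours of compound exposure at 37 degrees C was determined by luminescence with CellTiter-Glo, and concentration-effect curves were then fitted and categorized.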
HT1080 IDH1KD tx: kills HT-1080 cells with IDH1 knockdown; Potency, µM (top dose mostly 46.1 µM), actives largely listed as cytotoxic; HT-1080 IDH1 knockdown viability, ATP luminescence, 48 h; actives 2% (n = 360,000)
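IDH1KD HT-1080 cells, 750/well, RPMI + 5% FBS; compound pinned after 2 h settling; 48 h, 37 °C; CellTiter-Glo luminescence; % activity normalised to DMSO and no-cell wells; curves fitted, classed by r2 and efficacy.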
IL1B secr inh: inhibitors of inflammasome signaling (IL-1 beta secretion); THP-1 LPS/ATP IL-1B secretion, AlphaLISA, 16 h; hits give low values; activity change, % at 57.5 µM; actives 4.7% (n = 360,000); AID 743279; in the data active = activity change below about -50%; inconclusive = mostly about -30% to -49%
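Secreted IL-1B measured by AlphaLISA bead assay after 16 h compound exposure of THP-1 cells; compounds (final up to 57.5 uM) added 1 h before LPS (250 ng/mL) and ATP (1.25 mM) stimulation; lower signal means less secretion.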
12-LOX inh: blocks human arachidonate 12S-lipoxygenase; AID 1671190; purified 12hLO, xylenol orange hydroperoxide absorbance; P18054; Potency, µM (titrated, usually from 108 µM), hits mostly inhibitors; actives 1.1% (n = 580,000)
Target sequence (P18054 whole entry, looked up): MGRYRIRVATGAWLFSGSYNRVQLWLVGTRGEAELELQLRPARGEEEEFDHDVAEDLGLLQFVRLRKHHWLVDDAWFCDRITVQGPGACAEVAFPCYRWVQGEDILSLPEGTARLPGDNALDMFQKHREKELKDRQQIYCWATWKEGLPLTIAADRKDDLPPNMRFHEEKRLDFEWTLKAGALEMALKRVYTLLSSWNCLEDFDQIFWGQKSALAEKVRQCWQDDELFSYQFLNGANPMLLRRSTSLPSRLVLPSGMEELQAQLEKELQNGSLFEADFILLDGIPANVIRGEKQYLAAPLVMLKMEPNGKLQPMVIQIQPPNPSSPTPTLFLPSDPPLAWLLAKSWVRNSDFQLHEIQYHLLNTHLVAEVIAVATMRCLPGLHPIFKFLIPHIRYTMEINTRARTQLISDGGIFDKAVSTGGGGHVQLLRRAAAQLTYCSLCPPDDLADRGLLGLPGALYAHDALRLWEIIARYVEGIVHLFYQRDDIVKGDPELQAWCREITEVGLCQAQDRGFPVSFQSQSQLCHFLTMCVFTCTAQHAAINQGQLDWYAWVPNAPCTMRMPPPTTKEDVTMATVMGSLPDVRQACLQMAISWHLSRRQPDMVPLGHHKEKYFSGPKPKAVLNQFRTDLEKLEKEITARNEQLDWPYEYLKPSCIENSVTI
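Purified human 12hLO at 150 nM in 25 mM Hepes, 0.01% Triton X-100, pH 7.0, preincubated 15 min at room temperature with compound. Reaction started with 40 uM arachidonic acid, 30 min at room temperature. Hydroperoxide measured by Fe-xylenol orange, 573/405 nm absorbance ratio.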
A number is an active result; [ ] = another dose, or the depositor's remark. The full list was thinned out, with hits kept by preference. Unless noted, calls come from the whole dose curve; as a rule, active = well fitted curve in the direction sought with a large enough effect; inconclusive = small, poorly fitted or top-dose-only effect, or another doubt; inactive = no such curve, though single readings can be large; an effect the other way counts as inactive or inconclusive.

What do the screens show for `Cc1cccc(NCc2cc(Cl)ccc2O)n1`?
DT40 TDP1 CPT: inactive; TDP1 cell noCPT: inactive; HT1080NT lethal: inconclusive; HT1080 IDH1KD tx: inactive[9.24 µM]; IL1B secr inh: -79; 12-LOX inh: inactive

What do the screens show for `COc1cccc2oc(-c3ccco3)cc(=O)c12`?
DT40 TDP1 CPT: 21µM; TDP1 cell noCPT: 15µM; HT1080NT lethal: inactive; HT1080 IDH1KD tx: inactive; IL1B secr inh: -101; 12-LOX inh: inconclusive

What do the screens show for `CCc1cc(-c2nnn(CCC3COCCO3)c2C(C)(C)O)ccc1-c1cn(CCc2c[nH]c3ccccc23)nn1` (stereo unspecified)?
DT40 TDP1 CPT: 21µM; TDP1 cell noCPT: 12µM; HT1080NT lethal: inactive; HT1080 IDH1KD tx: inconclusive; IL1B secr inh: inactive; 12-LOX inh: inactive

What do the screens show for `Cc1cccc(C(=O)NC(=S)Nc2ccc(N3CCOCC3)cc2)c1`?
DT40 TDP1 CPT: inconclusive; TDP1 cell noCPT: inconclusive; HT1080NT lethal: inactive; HT1080 IDH1KD tx: inactive; IL1B secr inh: inactive; 12-LOX inh: 45µM

Results for Cc1ccc(-c2nc(CNC(=O)C3(N)CCC3)[nH]c2-c2ccccn2)cc1 ?
12-LOX inh: inactive

Results for C(=N\Nc1nc(Nc2ccccc2)nc(N2CCCCC2)n1)/c1ccco1 ?
12-LOX inh: inactive

How did COc1ccc(CN=C(C)c2c(C(F)(F)F)[nH]n(-c3nc4ccccc4s3)c2=O)cc1 do in these assays?
DT40 TDP1 CPT: inactive; TDP1 cell noCPT: inconclusive; HT1080NT lethal: inactive; HT1080 IDH1KD tx: inactive; IL1B secr inh: inactive; 12-LOX inh: inactive

Results for CCc1nc2c(OCCOC)cccn2c1N(C)C(=O)c1ccc(C)cc1 ?
DT40 TDP1 CPT: inactive; TDP1 cell noCPT: inactive; HT1080NT lethal: inactive; HT1080 IDH1KD tx: inactive; IL1B secr inh: inactive; 12-LOX inh: inconclusive

What do the screens show for `CN(C)C(=O)CCc1ccc2c3c([nH]c2c1)[C@]1(CCC2CCCC2)[C@@H](C(=O)N2CCOCC2)C[C@H](CC(=O)NCCC2=CCCCC2)C(=O)N1CC3`?
DT40 TDP1 CPT: 23µM; TDP1 cell noCPT: 23µM; HT1080NT lethal: inactive; HT1080 IDH1KD tx: inconclusive; IL1B secr inh: inactive; 12-LOX inh: inactive

What do the screens show for `O=C(CN1C(=O)C(c2ccccc2)=NC12CCCC2)Nc1cccc(C(F)(F)F)c1`?
12-LOX inh: inactive

How did COc1cc([N+](=O)[O-])ccc1NC(=O)CSc1nncn1-c1cccnc1 do in these assays?
DT40 TDP1 CPT: inconclusive; TDP1 cell noCPT: 0.52µM; HT1080NT lethal: inactive; HT1080 IDH1KD tx: inactive; IL1B secr inh: inactive; 12-LOX inh: inactive

How did O=C(CSc1nc2ccccc2[nH]1)Nc1cccc(S(=O)(=O)N2CCOCC2)c1 do in these assays?
DT40 TDP1 CPT: inconclusive; TDP1 cell noCPT: inconclusive; HT1080NT lethal: inactive; HT1080 IDH1KD tx: inactive; IL1B secr inh: inconclusive; 12-LOX inh: inactive

How did NC(=O)c1noc2c1CN(c1cc(-c3ccccc3)nc3ccnn13)CC2 do in these assays?
12-LOX inh: inactive

Results for Cc1nnc2n1CCC(N(C)C(=O)CC1=CCCCC1)CC2 (stereo unspecified) ?
12-LOX inh: inactive

Results for Cn1nccc1CN1CCC2(C1)C(=O)Nc1ccccc12 (stereo unspecified) ?
12-LOX inh: inactive[12.5 µM]

Results for Cc1ccc(NC(=O)Nc2ccc3nc(N4CCN(C)CC4)cc(C)c3c2)cc1C ?
DT40 TDP1 CPT: 11.6µM; TDP1 cell noCPT: 4.61µM; 12-LOX inh: inconclusive

What do the screens show for `Cc1ccc(NC=C(S(=O)(=O)c2ccccc2)S(=O)(=O)c2ccccc2)cc1`?
DT40 TDP1 CPT: inactive; TDP1 cell noCPT: inconclusive; HT1080NT lethal: inactive; HT1080 IDH1KD tx: inactive; IL1B secr inh: inactive; 12-LOX inh: inactive

What do the screens show for `COc1ccc(Cn2nnnc2C(c2ccccn2)N2CCN(c3cc(Cl)ccc3C)CC2)cc1` (stereo unspecified)?
DT40 TDP1 CPT: 29µM; TDP1 cell noCPT: inconclusive; HT1080NT lethal: inactive; HT1080 IDH1KD tx: inactive; IL1B secr inh: inconclusive; 12-LOX inh: inactive

Results for CCn1cc(/C=C(\NC(=O)c2ccc(OC)cc2)C(=O)N2CCOCC2)c2ccccc21 ?
DT40 TDP1 CPT: inactive; TDP1 cell noCPT: inactive; HT1080NT lethal: inactive; HT1080 IDH1KD tx: inactive; IL1B secr inh: inactive; 12-LOX inh: inconclusive

Results for CCOC(=O)c1ccc(NC(=S)Nc2cccc(C)n2)cc1 ?
DT40 TDP1 CPT: inconclusive; TDP1 cell noCPT: inconclusive; HT1080NT lethal: inactive; HT1080 IDH1KD tx: inactive; IL1B secr inh: inactive; 12-LOX inh: inconclusive

How did C#CC(=O)N(c1ccc(OC)c(OC)c1)C(C(=O)NC1CCCC1)c1cccs1 (stereo unspecified) do in these assays?
DT40 TDP1 CPT: 0.73µM; TDP1 cell noCPT: 0.65µM; HT1080NT lethal: 0.12µM; HT1080 IDH1KD tx: 0.58µM; IL1B secr inh: -106; 12-LOX inh: inactive

Results for CN1CCCCC1COc1ccc2c(n1)CN(Cc1ccccc1F)C(=O)CO2 (stereo unspecified) ?
12-LOX inh: inactive

What do the screens show for `O=C(NC1CCCCC1)C1c2ccccc2OCC(=O)N1Cc1ccccc1` (stereo unspecified)?
DT40 TDP1 CPT: inactive; TDP1 cell noCPT: inconclusive; HT1080NT lethal: inactive; HT1080 IDH1KD tx: inactive; IL1B secr inh: inactive; 12-LOX inh: inactive

How did CC1CCCCC12NC(=O)N(CC(=O)N1CCN(c3ncccn3)CC1)C2=O (stereo unspecified) do in these assays?
DT40 TDP1 CPT: inactive; TDP1 cell noCPT: inconclusive; HT1080NT lethal: inactive; HT1080 IDH1KD tx: inactive; IL1B secr inh: inactive; 12-LOX inh: inactive

Results for O=C(Nc1nc(-c2cc(Cl)sc2Cl)cs1)c1ccc(Br)s1 ?
DT40 TDP1 CPT: 18.4µM; TDP1 cell noCPT: 16.4µM; HT1080NT lethal: inactive; HT1080 IDH1KD tx: inactive; IL1B secr inh: inactive; 12-LOX inh: inactive

How did Cc1ccc(Nc2nc3ccccc3nc2NS(=O)(=O)c2ccccc2)cc1 do in these assays?
12-LOX inh: inactive

What do the screens show for `CC(=O)Nc1cccc(C(=O)/C=C/c2ccc(/C=C/C(=O)c3cccc(NC(C)=O)c3)cc2)c1`?
12-LOX inh: inactive

Results for CCOc1ccc(NC(=O)N2CCc3cc(OC)c(OC)cc3C2CNC(=O)C2CC2)cc1 (stereo unspecified) ?
12-LOX inh: inactive

How did CC(=O)Nc1cc([N+](=O)[O-])cc(NC(C)=O)c1NC(C)=O do in these assays?
DT40 TDP1 CPT: 7.08µM; TDP1 cell noCPT: inconclusive
